ALDH1A1 inh: qHTS Assay for Inhibitors of Aldehyde Dehydrogenase 1 (ALDH1A1) | Aldehyde dehydrogenase 1A1 (Homo sapiens), P00352 | Purified ALDH1A1, NADH fluorescence, propionaldehyde substrate | Potency, µM (highest dose often 75.3 µM), usual class: inhibitors | actives 7.3% (n = 220,000) | AID 1030, 2008
Target sequence (P00352 whole entry, looked up): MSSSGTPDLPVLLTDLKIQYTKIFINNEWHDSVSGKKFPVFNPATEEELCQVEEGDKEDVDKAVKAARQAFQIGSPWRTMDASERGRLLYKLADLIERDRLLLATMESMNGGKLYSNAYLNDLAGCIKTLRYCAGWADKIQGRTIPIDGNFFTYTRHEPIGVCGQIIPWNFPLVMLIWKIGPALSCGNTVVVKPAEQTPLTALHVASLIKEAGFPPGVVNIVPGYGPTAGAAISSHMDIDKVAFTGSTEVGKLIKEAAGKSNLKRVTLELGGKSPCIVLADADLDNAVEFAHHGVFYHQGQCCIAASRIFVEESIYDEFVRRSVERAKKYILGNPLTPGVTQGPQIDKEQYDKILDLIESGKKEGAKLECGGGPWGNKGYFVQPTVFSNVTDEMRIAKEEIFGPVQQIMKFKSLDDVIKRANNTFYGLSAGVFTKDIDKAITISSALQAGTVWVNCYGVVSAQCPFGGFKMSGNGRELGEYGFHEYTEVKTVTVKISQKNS
GoLoco inh red: qHTS Assay for Inhibitors of RGS12 GoLoco Motif Activity (Red Fluorophore). Guanine nucleotide-binding protein G(i) subunit alpha-1 (Homo sapiens), P63096. Gai1:RGS12 GoLoco peptide FP, rhodamine, 10 min. Potency, µM (series often up to 61.6 µM), usual class: inhibitors. actives 0.44% (n = 230,000). AID 880, 2007; active means well fitted inhibition curve with a large enough effect, not every such curve was filed as active; inactive means no such curve, though single readings can be large or run the other way; further: nearly all actives have a fitted effect of over 30% in size
HTT cytoprotect: qHTS Multiplex Assay to Identify Dual Action Probes in a Cell Model of Huntington: Cytoprotection (ATP); PC12 HTT-Q103 induced, cytoprotection, ATP luminescence, 40 h; Potency, µM (series often up to 56.4 µM), actives largely listed as activators; actives 0.14% (n = 230,000); AID 1471, 2008; active means well fitted curve in the direction sought with a large enough effect; inconclusive means small, poorly fitted or top-dose-only effect, or another doubt; inactive means no such curve, though single readings can be large; an effect the other way counts as inactive or inconclusive; further: nearly all actives have a fitted effect of over 45% in size
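Rat PC12, Q103 Htt exon1-GFP fusion, ecdysone promoter; tebufenozide inducer 100 nM final; compound titration; qHTS, 1500 cells/well; ATPlite luminescent read.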
PNC assembly inh: High Content Assay for Compounds that inhibit the Assembly of the Perinucleolar Compartment; activity change (PNC), negative = inhibition, % at 10 µM; PC3M PTB-GFP, PNC prevalence imaging, 16 h; hits give low values; actives 3.1% (n = 140,000); AID 2417, 2010;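 active means readout at or below -70, meaning at least 70% loss of cells showing the perinucleolar compartment, a nuclear body marking cancer cells; inconclusive means readout between -30 and a set limit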
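Read-out is percentage of cells bearing a perinucleolar compartment, from automated 20x imaging of fixed, Hoechst-stained PC3M PTB-GFP cells. Cells were seeded 4 h, then exposed 16 h to compound (23 nl of library stock) in duplicate plates.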
HTT aggregate: qHTS Multiplex Assay to Identify Dual Action Probes in a Cell Model of Huntington: Aggregate Formation (GFP). actives 1.1% (n = 220,000). PC12 HttQ103-GFP aggregates, Acumen cytometry, 40 h. AID 1688, 2009. Potency, µM (series often up to 46.1 µM), most hits filed as inhibitors; active means well fitted curve in the direction sought with a large enough effect; inconclusive means small, poorly fitted or top-dose-only effect, or another doubt; inactive means no such curve, though single readings can be large; an effect the other way counts as inactive or inconclusive; further: nearly all actives have a fitted effect of over 60% in size
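Multiplexed with ATP-based cell death, this channel scores GFP aggregates in PC12 cells expressing inducible HTTex1-Q103-GFP. Induction used 100 nM tebufenozide; compounds were tested in concentration series.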
HPGD inh: qHTS Assay for Inhibitors of HPGD (15-Hydroxyprostaglandin Dehydrogenase); actives 4.3% (n = 150,000); Potency, µM, actives largely listed as inhibitors; 15-hydroxyprostaglandin dehydrogenase [NAD(+)] (Homo sapiens), P15428; purified HPGD, NADH fluorescence kinetic, PGE2 substrate; AID 894, 2007
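20 nM HPGD preincubated 15 min at room temperature with compound in 50 mM Tris-HCl pH 8, 0.01% Tween 20. Started with 1 mM NAD+ and 30 uM prostaglandin E2; NADH fluorescence (360/450 nm) read 5 times over 30-s intervals, last minus first.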
Numbers stand for hits; i = inactive; ? = inconclusive; nt = not tested or not shown; [ ] = remark or other dose. In the library only some 11% were active in any assay of this set; here they are far more common. Unless noted, the call rests on the fitted dose curve; in most records, active means well fitted inhibition curve with a large enough effect (not every such curve was filed as active); inconclusive means small, poorly fitted or top-dose-only effect, or another doubt; inactive means no such curve, though single readings can be large or run the other way.

SMILES	ALDH1A1 inh	GoLoco inh red	HTT cytoprotect	PNC assembly inh	HTT aggregate	HPGD inh
CCOc1cc(C=C2C(=O)c3ccccc3C2=O)ccc1OCC(=O)Nc1ccc(C)cc1	15µM	nt	i[10 µM]	i	i	nt
c1ccc2c(c1)CC/C2=N/Nc1nc2ccccc2[nH]1	i	i	i[10 µM]	nt	i	nt
c1ccc(-c2nnc(SCCC3OCCCO3)o2)cc1	i	i	i	i	i	i
O=C(NC1CCCC1)c1cc2c(ccc3ccccc32)o1	?	i	i	i	11.2µM	?
Clc1ccccc1-c1nc(-n2ccnc2)c2ccccc2n1	i	i	?	nt	nt	nt
CCOC(=O)CCCOC(=O)c1ccc(S(=O)(=O)N(C)C)cc1	i	i	i[10 µM]	-100	i	i
C[C@]1(c2ccccc2)O[C@@H]2C[C@@H]3[C@@H]4CCC5=CC(=O)C=C[C@@]5(C)[C@]4(F)[C@H](O)C[C@]3(C)[C@@]2(C(=O)CO)O1	i[13.5 µM]	i[14.2 µM]	i[10 µM]	nt	nt	i
O=C(NC(c1ccccc1)c1ccccn1)c1cccc([N+](=O)[O-])c1 (centres undefined)	14µM	i	i	nt	i	nt
C=CCn1c(SCc2nc(N)nc(N3CCCCC3)n2)nnc1-c1ccco1	22µM	i	i	i	i	16µM
Cc1ccccc1C(=O)NCC(=O)O	i	i	i[10 µM]	nt	?	nt
FC(F)(F)c1cccc(NC(=S)NNC(=S)NCc2ccccc2)c1	0.56µM	i	i	i	?	?
COc1ccc(S(=O)(=O)Nc2cc(C(=O)NCCCN3CCOCC3)ccc2N2CCOCC2)cc1	?	i	i	nt	i	nt
CC(C)CCn1c(=O)c2ccccc2n2c(CCl)nnc12	25µM	i	i	nt	i	nt
COc1ccc(-c2noc(CSc3nnc(Cc4ccccc4)n3-c3ccc(Cl)cc3)n2)cc1	?	i	i	i	?	i
O=C(c1ccc(S(=O)(=O)Nc2ccccc2)cc1)N1CCOCC1	i	i	i[10 µM]	i	i	i
O=C(COC(=O)c1cc(=O)c2ccccc2o1)NC1CCCC1	i	i	i	nt	i	nt
COc1ccc(NC(=O)CCCN2C(=O)/C(=C\c3ccco3)SC2=S)cc1	25µM	i	i[10 µM]	i	?	i
CCOC(=O)c1cc(-c2ccc(OC(F)F)cc2)nc2c1c(=O)[nH]c(=O)n2C	i	i	nt	-84.0	i	?
O=C(Nc1ccn(Cc2ccccc2F)n1)c1ccc(COc2ccc(Br)cc2)cc1	?	i	i	-108	i	?
CCN(CC(=O)Nc1cccc(C(C)=O)c1)S(=O)(=O)c1ccccc1	?	i	i[10 µM]	nt	i[9.22 µM]	nt
COc1ccc(Oc2ccc(N/C=C3/CCCC3=O)cc2)cc1	?	i	i[10 µM]	i	i	i
Cc1ccc(C(=O)CSc2nnc(-c3ccc4[nH]c(C)c(C)c4c3)o2)cc1C	1.4µM	i	i	i	i	i
NC1=NC(=Nc2cccc(S(N)(=O)=O)c2)c2ccccc21	i	i	i[10 µM]	nt	i[9.22 µM]	nt
C=C1Cc2c(Cl)cc3[nH]c4c5c3c2[C@@]2(O)[C@@H]1C[C@@H]2C(C)(C)O[C@H]5[C@@H]1CC[C@@]2(O)[C@@]35O[C@@H]3[C@@H](O)[C@@H](C(=O)O)O[C@H]5CC[C@]2(C)[C@@]41C	i	i	i	nt	nt	nt
N=C(N)S/C=C\C(=O)O	7.9µM	i	?	nt	nt	35µM
Cc1nnsc1-c1onc(C)c1C(=O)O/N=C/c1ccc(Cl)cc1	i	i	i[10 µM]	nt	i[9.22 µM]	nt
O=C(NCc1ccccc1)c1ccc2c(c1)C(=O)N(CC1CCCO1)C2=O (centres undefined)	5µM	i	i	i	i	i
c1cc(CSSCc2ccncc2)ccn1	3.98µM	i[14.2 µM]	i[10 µM]	nt	nt	i
COC(=O)C/C=C\[C@@H](C)[C@@H](/C=N\O[C@@H](C)c1cn([C@H]2COC[C@H]2O)nn1)OC	i[13.5 µM]	nt	?	nt	nt	nt

High-throughput results: PubChem BioAssay, National Center for Advancing Translational Sciences (NCATS)
